Compound activity as filed in PubChem BioAssay.
BAZ2B inh = BAZ2B (human) inhibition | AlphaScreen BAZ2B-H3K14Ac peptide displacement | Potency, µM (doses to about 114 µM), for inactives: at the top dose activity change, negative = inhibition, most hits filed as inhibitors | AID 504333 | Q9UIF8 | 360,000 tested, 4.4% active; further: on the % scale 0 is the no-effect control and ±100 the full control effect; nearly all actives have a fitted effect of over 60% in size
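BAZ2B 50 nM plus b-H3(5-23)K14Ac 50 nM, PBS pH 7.4/0.01% Tween-20, 30 min RT; compound added (max 110 uM), 30 min RT; streptavidin donor/Ni-chelate acceptor beads 10 ug/mL final, 20 min dark; AlphaScreen read.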
L3MBTL1 block = blocks human L3MBTL1 | Potency, µM (doses to about 57.1 µM), without a hit: at the top dose activity, negative = inhibition, most hits filed as inhibitors | AlphaScreen L3MBTL1–H3K9me1 peptide binding | 230,000 tested, 0.66% active | AID 485360 | Q9Y468; further: on the % scale 0 is the no-effect control and ±100 the full control effect; nearly all actives have a fitted effect of over 60% in size
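L3MBTL1 (50 nM) pre-complexed 30 min with biotinylated H3(1-15)K9me1 peptide (75 nM), then compounds added for 30 min at room temperature; AlphaScreen streptavidin donor/nickel chelate acceptor beads (10 ug/mL final) read after 30 min dark incubation.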
HP1b binding inh = inhibitors of HP1-beta chromodomain binding to methylated histone tails; P83916; AlphaScreen HP1-beta / biotin-H3K9me3 peptide binding; Potency, µM (highest dose often 114 µM), inactives show at the highest dose activity change, negative = inhibition, most hits filed as inhibitors; 390,000 tested, 0.56% active; AID 540317; further: nearly all actives have a fitted effect of over 70% in size
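HP1-beta protein (50 nM final) preincubated 30 min at room temperature with biotinylated H3(1-18)K9me3 peptide (50 nM) in PBS pH 7.4, 0.01% Tween-20, then compound added for 30 min. AlphaScreen streptavidin donor/nickel chelate acceptor beads (10 ug/mL final), 30 min dark, luminescence read.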
G9a inh = blocks human histone lysine methyltransferase G9a; Potency, µM (top dose mostly 102 µM), without a hit: at the top dose activity, negative = inhibition, actives largely listed as inhibitors; Q96KQ7; 350,000 tested, 8.8% active; G9a H3K9 monomethylation, AlphaScreen, 2 h; further: on the % scale 0 is the no-effect control and ±100 the full control effect; nearly all actives have a fitted effect of over 75% in size
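AlphaScreen read-out: biotin-H3K9 peptide (500 nM) methylation by 20 nM enzyme with 20 uM SAM, 2 h at room temperature after 15 min compound preincubation; anti-monomethyl H3K9 antibody plus donor/acceptor beads, 10 min dark.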
JMJD2A Tudor = JMJD2A Tudor domain (human) inhibition. AlphaScreen JMJD2A-Tudor / H3K4me3 peptide binding. Potency, µM (highest dose often 114 µM), for the others: at the top dose activity change, negative = inhibition, most hits filed as inhibitors. 390,000 tested, 4.4% active; further: on the % scale 0 is the no-effect control and ±100 the full control effect; nearly all actives have a fitted effect of over 50% in size
Target sequence (O75164 whole entry, looked up, the tested form may be a part): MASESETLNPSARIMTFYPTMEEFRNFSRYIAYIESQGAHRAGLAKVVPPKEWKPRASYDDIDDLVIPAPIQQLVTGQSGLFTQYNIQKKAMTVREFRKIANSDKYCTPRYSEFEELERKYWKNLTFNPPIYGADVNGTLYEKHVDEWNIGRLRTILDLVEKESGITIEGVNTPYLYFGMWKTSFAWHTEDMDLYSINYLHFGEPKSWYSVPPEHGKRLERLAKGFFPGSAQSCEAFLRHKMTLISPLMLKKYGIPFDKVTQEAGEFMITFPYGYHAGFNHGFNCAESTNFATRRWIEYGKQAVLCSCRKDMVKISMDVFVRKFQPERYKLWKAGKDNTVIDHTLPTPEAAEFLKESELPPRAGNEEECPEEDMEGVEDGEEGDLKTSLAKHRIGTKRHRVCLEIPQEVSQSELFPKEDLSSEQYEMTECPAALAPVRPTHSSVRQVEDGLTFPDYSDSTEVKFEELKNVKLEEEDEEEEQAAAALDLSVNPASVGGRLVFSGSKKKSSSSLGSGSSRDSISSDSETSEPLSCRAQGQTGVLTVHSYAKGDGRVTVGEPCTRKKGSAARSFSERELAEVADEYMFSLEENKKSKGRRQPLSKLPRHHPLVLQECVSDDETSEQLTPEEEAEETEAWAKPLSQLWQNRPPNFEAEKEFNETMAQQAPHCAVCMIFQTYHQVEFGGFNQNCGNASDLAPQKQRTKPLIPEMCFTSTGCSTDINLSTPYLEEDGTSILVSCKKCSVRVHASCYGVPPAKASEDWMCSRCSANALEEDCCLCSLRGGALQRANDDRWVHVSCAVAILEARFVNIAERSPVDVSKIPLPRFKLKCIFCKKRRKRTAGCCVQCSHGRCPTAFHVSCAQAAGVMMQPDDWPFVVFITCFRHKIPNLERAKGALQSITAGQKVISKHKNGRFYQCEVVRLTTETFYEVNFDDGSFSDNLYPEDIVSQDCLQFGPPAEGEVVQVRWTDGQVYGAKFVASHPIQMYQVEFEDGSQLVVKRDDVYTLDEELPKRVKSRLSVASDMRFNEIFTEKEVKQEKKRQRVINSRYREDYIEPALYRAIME
Sfp PPTase inh = inhibitors of Bacillus subtilis Sfp phosphopantetheinyl transferase; Q9F4F7; Biochemical Sfp PPTase activity, qHTS; Potency, µM, for the others: largest response in the series, negative = inhibition, hits mostly inhibitors; 310,000 tested, 3.5% active;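 further: the enzyme is Sfp with the accession as filed and its product quenches rhodamine fluorescence; 0% = enzyme reaction without inhibitor and -100% = no enzyme wells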
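Fluorescence-quenching assay with 15 nM Sfp, 5 uM rhodamine-CoA and 12.5 uM BHQ-2-labelled ybbR peptide in pH 7.6 Hepes/MgCl2 buffer. Enzyme was pre-incubated with compound for 15 min at room temperature. Rate was taken from the 30-min fluorescence change (525/598 nm).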
* marks the source's active call; other numbers are inactive results; ? = inconclusive; . = no result given; [ ] = remark or other dose. A selection: hits, their analogues and other compounds. The true share with any hit is near 12%. The call rests on the fitted dose curve; in most records, active means well fitted curve in the direction sought with a large enough effect; inconclusive means small, poorly fitted or top-dose-only effect, or another doubt; inactive means no such curve, though single readings can be large; an effect the other way counts as inactive or inconclusive. Potency means the concentration at half of the fitted maximal effect.

SMILES	BAZ2B inh	L3MBTL1 block	HP1b binding inh	G9a inh	JMJD2A Tudor	Sfp PPTase inh
CCOc1ccc(CN2C(=O)c3ccccc3Sc3ccc(C(=O)NCc4ccc5c(c4)OCO5)cc32)cc1	.	.	22%	-1%[59 µM]	-9%	.
Clc1ccc(CSc2nnc(-c3ccc4c(c3)OCO4)o2)cc1	57%	.	29%	4%[59 µM]	-2%	50µM*
CCc1cc2c(=O)n(Cc3ccco3)c(SCC(=O)N3CCCc4ccccc43)nc2s1	-8%	-15%	2%	-6%[59 µM]	-18%	45µM*
CCOC(=O)N1CCN(c2ccc(O)cc2)CC1	8%	.	-69%	2.8µM*	35µM*	?
COc1cc(/C=N/NC(=O)CSc2n[nH]c(=O)[nH]c2=O)cc(OC)c1O	2%	.	27%	35µM*	-3%	5%
O=C(N/N=C/c1ccc([N+](=O)[O-])o1)C1CCCC1	-15%	.	26%	-2%[0.501 µM]	-15%	-3%
CC(C)c1ccc(S(=O)(=O)c2nnn3c2nc(NC2CCCC2)c2sccc23)cc1	-10%	.	-4%	-2%[59 µM]	-23%	.
Nc1nnc(SCC(=O)c2ccco2)s1	2%	3%	21%	9%[0.501 µM]	-7%	?
CSc1ccccc1C(=O)Nc1cc(C)ccc1C	-2%	-5%	22%	40µM*	-11%	13%
CCC(C)c1ccc(NC(=S)Nc2ccc(OC)c(OC)c2)cc1 (configuration not stated)	-35%	0%	?	?	-35%	-2%
O=C(CCN1C(=O)/C(=C/c2ccccc2Cl)SC1=S)N1CCCC1	25µM*	.	?	13%	?	-15%
CCc1nn(-c2ccccc2)c(=S)c2ccccc12	?	?	-23%[57 µM]	14µM*	?	4%
CC1CCCCN1CC(=O)Nc1ccc(Oc2ccccc2)cc1 (configuration not stated)	1%	.	49%	-6%	-9%	1%
Cn1ccc2cc(S(=O)(=O)N3CCN(C(=O)Nc4ccccc4F)CC3)ccc21	-7%	.	8%[57 µM]	6%[59 µM]	-5%	.
O=C(c1ccccc1)N1N=C(c2ccccc2)CC1c1ccccc1O (configuration not stated)	?	-13%	?	?	11µM*	10µM*
O=c1[nH]c(=S)[nH]c2c1C(c1cc([N+](=O)[O-])c(N3CCOCC3)cc1N1CCOCC1)O2 (configuration not stated)	-16%	6%	12%	45µM*	-35%	2%
Cc1ccc(C(=O)N2CCc3cc(CNC(=O)COc4ccccc4)ccc32)cc1	-19%	.	12%	-3%[59 µM]	-28%	.
CCC1(C)Cc2c(C#N)c(N)sc(=S)c2CO1 (configuration not stated)	?	-9%	?	?	?	13µM*
COc1ccc(/C=N/NC(=O)c2nn(-c3ccc(Cl)cc3)c(=O)c3c(N)scc23)cc1	-32%	.	-15%	?	-26%	-27%
O=C(NC(=S)NNC(=O)c1ccccc1[N+](=O)[O-])c1ccccc1	-3%	27%	?	2.5µM*	28µM*	35µM*
Cc1cccc(N2CCN(C(=O)c3nn(C)c4c3CSc3ccccc3-4)CC2C)c1 (configuration not stated)	-10%	.	45%	-42%[59 µM]	-6%	.
Nc1nc(CN2CCC(Cc3ccccc3)CC2)nc(Nc2ccccc2)n1	-37%	.	15%	-13%[12.7 µM]	?	14%
COc1ccc(C(=O)NC(=S)NNC(=O)Cc2cccs2)cc1	-4%	12%	4%	11µM*	?	12%
COc1ccccc1NC(=O)c1sc2nc(N3CCOCC3)c3c(c2c1N)CC(C)(C)OC3	2%	.	21%	-2%[59 µM]	-4%	.
Cc1cc(C=O)c(C)n1-c1ccc(NC2CCCC2)c([N+](=O)[O-])c1	-11%	-1%	32µM*	-14%	20µM*	-9%
SMILES	BAZ2B inh	L3MBTL1 block	HP1b binding inh	G9a inh	JMJD2A Tudor	Sfp PPTase inh
CN(Cc1ccco1)c1ncncc1-c1ccccc1Cl	.	.	.	30%[0.501 µM]	.	79µM*
CCN(CC)CCOC(=O)C(Cc1ccco1)Cc1cccc2ccccc12 (configuration not stated)	.	.	?	.	13µM*	.
CCc1ccc(N(CC)C(=O)c2sc3nc4n(c(=O)c3c2C)CCCC4)cc1	25µM*	.	25%	16µM*	79µM*	.
COc1ccc(S(=O)(=O)CCC(=O)Nc2ccc(OC)cc2OC)cc1	-14%	?	23%	10µM*	-9%	1%
Fc1cccc(NC(=S)Nc2cccnc2)c1	-31%	0%[11.4 µM]	16%	?	-5%[57.1 µM]	35µM*
CCCSc1ncc(Cl)c(C(=O)Nc2c(C(=O)Nc3ccc(C)cc3)oc3ccccc23)n1	1%	.	41%	8%[59 µM]	-11%	.
CCn1cc(C(=O)NCCCOC(C)C)c(=O)c2cc(S(=O)(=O)N3CCc4ccccc4C3)ccc21	.	.	54%	22%[59 µM]	-27%	.
Cc1ccc(-c2c(C(=O)Nc3ccccc3C)c(C)[nH]c(=S)c2C#N)o1	79µM*	-12%[2.29 µM]	5%	-130%	-4%[11.4 µM]	2.8µM*
CC(CC(C)(C)C)CP(=O)(O)CC(C)CC(C)(C)C (configuration not stated)	.	.	.	.	.	11%
O=C1C2C3C=CC(CNS(=O)(=O)c4ccccc4[N+](=O)[O-])(O3)C2C(=O)N1c1ccccc1 (configuration not stated)	-18%	0%	?	4.5µM*	?	28µM*
Cc1ccc(N=C2C(=O)Nc3ccc(C)c(Br)c32)cc1	?	.	-18%	1.3µM*	?	-9%
Cc1ccc2occ(-c3cc(-c4ccc(F)cc4)nc4c3COc3ccc(F)cc3-4)c(=O)c2c1	-19%	.	38%	6%[59 µM]	-2%	.
COc1ccc(C(NC(=O)CN2C(=O)NC3(CCc4ccccc43)C2=O)c2ccc(OC)cc2)cc1 (configuration not stated)	1%	-3%	0%	50µM*	-28%	.
COc1ccc(C(=S)N2CCCC2)cc1OC	10%	.	33%	23%[59 µM]	-12%	8%
COCCNC(=O)Cn1c(=O)c2cccn2c2ccc(F)cc21	-23%	.	-12%	-24%[59 µM]	?	.
